# From PubChem BioAssay
# Yp Topo-I inh = blocks Yersinia pestis topoisomerase I activity; Y. pestis Topo-I cleavage product accumulation, plate reader; activity, % at 10 µM; hit rate 0.064% among 360,000; AID 504884; in the data active means activity above about 50%, passing the limit was not always enough
# PrP 5UTR inh = inhibition of PrP 5' UTR reporter expression | cell-based PrP 5' UTR mRNA reporter, plate reader | inhibition, % (test concentration not listed) | hit rate 0.35% among 340,000 | AID 488862; in the data active means inhibition above about 52%; further: 0 = median of the neutral control wells
# BioA inh = blocks M. tuberculosis BioA enzyme activity; purified M. tuberculosis BioA enzyme, plate reader; inhibition, % at 9.99 µM; hit rate 0.096% among 360,000; AID 602481; in the data active means inhibition above about 40%
# FadD28 binding = inhibitors of Mycobacterium tuberculosis FadD28 bisubstrate binding | FadD28 bisubstrate probe binding, fluorescence polarization | inhibition, % at 12.5 µM | hit rate 0.22% among 360,000; in the data active means inhibition above about 8.5%, passing the limit was not always enough
# TcdB GH inh = TcdB glycohydrolase inhibition | TcdB glycohydrolase enzymatic assay, plate reader | hit rate 0.24% among 350,000 | P18177 | inhibition, % at 9.99 µM; in the data active means inhibition above about 10%
# PfHsp40 yeast = restores yeast growth despite PfHsp40 toxicity. S. cerevisiae expressing PfHsp40, growth rescue, ATP luminescence. growth rescue, % at 12.5 µM. hit rate 0.68% among 340,000. AID 504582; in the data active means growth rescue above about 28%, passing the limit was not always enough;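 further: yeast W303a lacking pdr1 and pdr3 grown in galactose medium; growth measured after three days at 30 °C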
# Starred values were filed as active, the others as inactive; . = no result shown. This is a sample that favours compounds with a hit; in the whole collection about 1.2% have one here.
SMILES,Yp Topo-I inh,PrP 5UTR inh,BioA inh,FadD28 binding,TcdB GH inh,PfHsp40 yeast
O=S(=O)(Cc1cccc(F)c1)c1c[nH]c2ccccc12,-2,1,1,-5,15*,-1
CCn1nccc1C(=O)Nc1cc(Cl)cc(Cl)c1,-1,-17,.,-7,.,63*
CN1C(=O)c2cc(NS(=O)(=O)c3ccccc3Cl)ccc2OC[C@@H]2O[C@@H](CC(=O)O)CC[C@H]21,.,.,0,.,-1,.
Cc1cc(O)c(C=O)c2c1C(=O)Oc1c(CO)c(O)c3c(c1O2)C(O)OC3=O (stereo not given),-10,-5,1,18*,.,161*
O=C(O)c1cc(NC(=O)c2ccc([N+](=O)[O-])cc2)cc(NC(=O)c2ccc([N+](=O)[O-])cc2)c1,-15,-24,1,-1,1,-1
O=C(NN1C(=O)/C(=C/C=C/c2ccco2)SC1=S)c1ccccc1O,-31,-24,-1,58*,0,25
Cc1cccc(NC(=O)CN2C(=O)N/C(=C/c3cc(C)n(-c4ccncc4)c3C)C2=O)c1,5,-30,0,11*,1,-1
CCC(=O)N1[C@@H](CO)[C@@H]2c3ccccc3N(C(=O)Nc3ccccc3Cl)C[C@@H]21,.,.,-1,.,2,.
CC(=O)Nc1ccc(/C=N/NC(=O)CNS(=O)(=O)c2ccccc2)cc1,-4,-12,.,-3,0,-2
COc1ccc2nccc(/C=C/c3ccnc4ccc(OC)cc34)c2c1,21,.,2,-3,13*,.
COc1cccc(CN(C)C[C@@H]2OCc3cnnn3CCCC(=O)N([C@@H](C)CO)C[C@@H]2C)c1,.,.,-2,.,0,.
O=C(C[C@H]1CC[C@H](NS(=O)(=O)c2ccc(F)cc2)[C@@H](CO)O1)N1CCc2ccccc2C1,.,.,-4,.,-1,.
COC(=O)CCC(=O)OC1(C)C(=O)C2=CN(c3ccc(OC)cc3)C(c3ccc(OC)cc3)=CC2=C(Br)C1=O (stereo not given),-6,-2,-1,-1,.,2
Cc1noc(C)c1S(=O)(=O)N(C)C[C@H]1Oc2ccc(NC(=O)CCCCCC(=O)Nc3ccccc3N)cc2CC(=O)N([C@@H](C)CO)C[C@@H]1C,.,.,.,.,-1,.
CC1CN(C(=O)CCc2ccccc2)C(C)CN1C(=O)CCc1ccccc1 (stereo not given),15,-28,2,-4,.,45*
Cc1ccc(Nc2nc(N)nc(-c3oc4ccccc4c3C)n2)cc1,15,70*,.,-4,.,3
Cc1cc(C(=O)Nc2cccc3c2O[C@@H](CN(C)S(=O)(=O)c2c(C)noc2C)[C@@H](C)CN([C@H](C)CO)C3=O)n(C)n1,.,.,-1,.,0,.
CCOC(=O)C1=CN(Cc2cccc(Br)c2)S(=O)(=O)N(C)C1C (stereo not given),41,47,0,0,0,40*
Cc1noc(C)c1COC(=O)CCCOc1ccc(Cl)cc1Cl,61*,-7,-1,-1,.,2
CC(=O)N1CC[C@H]2[C@@H]1c1cc(-c3cccc(F)c3)ccc1N(C)[C@H]2CO,.,.,25,.,1,.
CCOc1ccc2c(c1)C(C)=CC(C)(C)N2S(=O)(=O)c1ccc(NC(C)=O)cc1,32,78*,3,-8,0,1
COc1cccc(S(=O)(=O)N(C)C[C@@H]2Oc3ncc(/C=C/c4ccccc4)cc3C(=O)N([C@H](C)CO)C[C@@H]2C)c1,.,.,3,.,-1,.
O=C(Cc1ccccn1)N[C@H]1CC[C@H](CC(=O)N2CCCCC2)O[C@@H]1CO,.,.,3,.,-2,.
COc1ccc(S(=O)(=O)Nc2ccc3c(c2)C(=O)N([C@H](C)CO)C[C@@H](C)[C@H](CN(C)C(=O)CCC(F)(F)F)OCCCC[C@@H](C)O3)cc1,.,.,1,.,0,.
COc1cc2sc(-c3ccccc3OC)c(-c3ccc(OCCN4CCCCC4)cc3)c2cc1OC,-8,-10,1,-2,1,-3
COc1cc2cccc(OC)c(=O)c2c(OC)c1OC,-2,13,1,-1,-1,-1
O=C(O)CC(C(=O)O)N1C(=O)/C(=C/c2ccc(-c3nc4ccccc4s3)o2)SC1=S (stereo not given),-14,-19,-3,29*,.,14
O=C(c1ccc(F)cc1)N1CC(=O)N2[C@H](CO)[C@H](c3ccc(C#CC4CCCC4)cc3)[C@H]2C1,.,.,.,.,1,.
